{
  "source": "PubChem BioAssay AID2313",
  "about": "(Broad Institute, 2010)",
  "note": "Among all 22,000 compounds or so, about 460 (2.1%) were called active. Another 2% or so got no clear call; they are omitted. Only a selection was taken, and actives are over-represented in it overall. A number with no mark means an inactive call.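 The calls were made as follows: active = mean inhibition across valid replicates above about 65% (limit read from the data); inconclusive = mean under the limit, yet half or more replicates past it; inactive = the rest.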",
  "data": [
    {"experiment": "Hedgehog pathway signaling inhibitors, primary screen, luminescence, Shh-LIGHT2 cells, Gli-luciferase (AID 2313);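 also: pathway switched on by Shh-conditioned medium diluted 1 in 25 in low serum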", "conditions": "Shh-LIGHT2 Gli-luciferase reporter, 30 h; hits give high values", "values": [
      {"molecule": "Cc1ccc(S(=O)(=O)Nc2ccc3c(c2)C(=O)N([C@H](C)CO)C[C@@H](C)[C@H](CN(C)Cc2ccccc2)O3)cc1", "inhibition": "15.5%"},
      {"molecule": "C[C@@H]1CCCCO[C@@H](CN(C)C(=O)CCC(F)(F)F)[C@@H](C)CN([C@H](C)CO)C(=O)c2cc(NC(=O)Nc3ccccc3)ccc2O1", "inhibition": "-0.845%"},
      {"molecule": "C[C@@H]1O[C@@H](O[C@H]2[C@@H](Oc3cc(O)c4c(c3)O[C@H](c3ccc(O)cc3)CC4=O)O[C@H](CO)[C@@H](O)[C@@H]2O)[C@H](O)[C@H](O)[C@H]1O", "inhibition": "-8.61%"},
      {"molecule": "C[C@H]1CN([C@@H](C)CO)C(=O)c2cccc(NS(=O)(=O)c3ccc(F)cc3)c2O[C@@H]1CN(C)Cc1ccncc1", "inhibition": "3.57%"},
      {"molecule": "CCOC(=O)c1cc2ccccc2nc1C", "inhibition": "-33.8%"},
      {"molecule": "COC(=O)c1sc(SC)c(-c2ccn(S(=O)(=O)c3ccc(Cl)cc3)n2)c1C", "inhibition": "14.7%"},
      {"molecule": "O=c1n(Cc2ccccc2)c2ccccc2n1Cc1ccccc1", "inhibition": "96.1% (active)"},
      {"molecule": "CC(C)(C)c1ccc(Cn2c(=N)n(CC(=O)O)c3ccccc32)cc1", "inhibition": "-5.52%"},
      {"molecule": "COC(=O)C1=CO[C@@H](O[C@@H]2O[C@H](CO)[C@@H](O)[C@H](O)[C@H]2O)[C@@H]2[C@@](C)(O)[C@@H](OC(=O)/C=C/c3ccc(OC)c(OC)c3)C[C@]12O", "inhibition": "3.81%"},
      {"molecule": "O=C(CCCCn1cnc2ccccc21)c1ccccc1", "inhibition": "-10.1%"},
      {"molecule": "CCC/C=C/C=C/C1CC(O)C(O)C1C(=O)O", "note": "(stereo not given)", "inhibition": "-18%"},
      {"molecule": "COc1ccc(S(=O)(=O)Nc2cccc3c2O[C@@H](CN(C)S(=O)(=O)c2ccccc2)[C@@H](C)CN([C@@H](C)CO)C3=O)cc1", "inhibition": "-0.37%"},
      {"molecule": "Cc1noc(C)c1NC(=O)Nc1cccc2c1O[C@H](CN(C)S(C)(=O)=O)[C@H](C)CN([C@H](C)CO)C2=O", "inhibition": "-13.4%"},
      {"molecule": "CC(C)(O)C1=CCC23COC(C2)C(O)(C(=O)O)CCC13", "note": "(stereo not given)", "inhibition": "12.8%"},
      {"molecule": "C[C@@H]1CN([C@@H](C)CO)C(=O)c2cccc(NC(=O)c3cnccn3)c2O[C@H]1CN(C)S(=O)(=O)c1cccs1", "inhibition": "36.2%"},
      {"molecule": "Cc1cc(C)n2nc(-c3ccc(C(C)(C)C)cc3)cc2n1", "inhibition": "-92.6%"},
      {"molecule": "Cc1ccc(S(=O)(=O)N(C)C[C@H]2Oc3c(NC(=O)C4CC4)cccc3C(=O)N([C@@H](C)CO)C[C@@H]2C)cc1", "inhibition": "28.4%"},
      {"molecule": "C[C@@H]1O[C@@H](Oc2cc(O)c3c(=O)c(O[C@@H]4O[C@@H](C)[C@H](O)[C@@H](O)[C@H]4O)c(-c4ccc(O)cc4)oc3c2)[C@H](O)[C@H](O)[C@H]1O", "inhibition": "-11.3%"},
      {"molecule": "C[C@H]1CN([C@@H](C)CO)C(=O)c2cccc(NC(=O)Nc3ccccc3)c2O[C@H]1CN(C)S(=O)(=O)c1ccc(Cl)cc1", "inhibition": "108% (active)"},
      {"molecule": "CCOC(=O)c1nnn2c1nc(N1CCN(c3ccccc3)CC1)c1ccccc12", "inhibition": "37.6%"}
    ]}
  ]
}
